# Unmarked numbers belong to inactive results. This is one part of the list. Activity calls are given as the source filed them.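 Rule for the calls, unless noted: active = mean inhibition across replicates above the hit cutoff set by the earlier primary screen (cut at about 15% in these data); inactive = the rest.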
# Experiments:
# [1] = molecular target: Protein-arginine deiminase type-4 (Homo sapiens) (UniProt Q9UM07); assay: protein arginine deiminase 4 blockade, retest – biochemical, fluorescence polarization, confirmation (AID 488796); conditions: recombinant PAD4, RCA probe fluorescence polarization; at 6.36 µM; hits give high values;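 note: inhibitors block active-site labeling by the probe so polarization falls; 0% = PAD4 with probe and DMSO and 100% = probe without PAD4 enzyme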
# Chain of Protein-arginine deiminase type-4 (Homo sapiens) (Q9UM07 whole entry, looked up): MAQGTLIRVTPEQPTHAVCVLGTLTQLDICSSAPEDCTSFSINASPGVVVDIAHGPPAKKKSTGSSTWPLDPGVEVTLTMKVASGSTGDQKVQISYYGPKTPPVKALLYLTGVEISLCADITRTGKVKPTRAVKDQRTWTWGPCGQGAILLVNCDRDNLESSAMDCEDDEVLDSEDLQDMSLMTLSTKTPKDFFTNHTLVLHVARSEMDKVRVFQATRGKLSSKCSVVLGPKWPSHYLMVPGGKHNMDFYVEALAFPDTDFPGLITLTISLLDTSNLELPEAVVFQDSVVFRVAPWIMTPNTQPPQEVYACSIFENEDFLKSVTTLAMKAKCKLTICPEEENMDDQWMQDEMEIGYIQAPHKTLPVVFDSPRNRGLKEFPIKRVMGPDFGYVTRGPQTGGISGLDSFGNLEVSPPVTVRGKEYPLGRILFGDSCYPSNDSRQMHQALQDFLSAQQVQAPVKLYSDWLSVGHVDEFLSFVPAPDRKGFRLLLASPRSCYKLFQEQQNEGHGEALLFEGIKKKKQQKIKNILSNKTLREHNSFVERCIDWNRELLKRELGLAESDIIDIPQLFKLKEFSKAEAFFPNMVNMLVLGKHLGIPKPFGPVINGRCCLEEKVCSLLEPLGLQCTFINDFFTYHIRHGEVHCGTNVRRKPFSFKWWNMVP
# [2] = molecular target: Platelet-activating factor acetylhydrolase (Homo sapiens) (UniProt Q13093); assay: inhibition of plasma PAF acetylhydrolase – biochemical, fluorescence polarization, human, confirmation (AID 463230;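 active = mean inhibition of the triplicate above the hit cutoff set for the earlier primary screen, cut at about 25% in these data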;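 note: 0% = enzyme with DMSO and 100% = wells lacking pPAFAH enzyme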); conditions: recombinant pPAFAH, FP-Rh probe fluorescence polarization; at 3.39 µM; hits give high values
# Chain of Platelet-activating factor acetylhydrolase (Homo sapiens) (Q13093 whole entry, looked up): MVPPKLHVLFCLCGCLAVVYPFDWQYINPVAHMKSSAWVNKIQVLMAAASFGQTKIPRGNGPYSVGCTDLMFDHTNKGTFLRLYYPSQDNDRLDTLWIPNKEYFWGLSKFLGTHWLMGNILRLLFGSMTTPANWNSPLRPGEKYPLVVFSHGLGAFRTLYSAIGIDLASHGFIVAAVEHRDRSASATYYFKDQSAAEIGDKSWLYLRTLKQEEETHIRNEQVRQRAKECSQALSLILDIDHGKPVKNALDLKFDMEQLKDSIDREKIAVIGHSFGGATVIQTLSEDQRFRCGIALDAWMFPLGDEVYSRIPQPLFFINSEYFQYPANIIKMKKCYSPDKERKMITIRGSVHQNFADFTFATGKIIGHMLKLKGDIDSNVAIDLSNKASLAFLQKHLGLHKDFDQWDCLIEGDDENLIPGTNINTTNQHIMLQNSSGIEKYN
# [3] = molecular target: Serine protease HTRA1 (Homo sapiens) (UniProt Q92743); assay: confirming inhibition of human HTRA1 – biochemical, fluorescence polarization, confirmation (AID 540248;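 active = mean inhibition over three repeats above a set limit taken from the earlier primary screen, cut at about 37% in these data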;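 note: 0% = HTRA1 with DMSO and 100% = wells lacking HTRA1; inhibitors block probe binding so polarization drops and inhibition rises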); conditions: recombinant HTRA1, FP-rhodamine activity-based probe, at 5.96 µM, hits give high values
# [4] = test system: transactivating tegument protein VP16 (Human herpesvirus 1); assay: compounds suppressing VP16-driven luciferase signal – cell-based, luminescence, single concentration, counter-screen for SRC2 inhibitor project (AID 652007; in the data active = inhibition above about 36%); conditions: cell-based VP16 transactivation luciferase reporter, at 8.9 µM, hits give high values
# [5] = molecular target: Nuclear receptor coactivator 2 (Homo sapiens) (UniProt Q15596); assay: inhibition of GAL4-SRC2 driven luciferase expression – cell-based, luminescence, HEK293, triplicate, confirmation (AID 652008;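 active = mean inhibition above 46.5%, the solvent-only control mean plus 3 SD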;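 note: 0% = DMSO-treated cells and 100% = Gossypol at 36 µM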); conditions: HEK293 GAL4-SRC2 luciferase reporter, at 8.9 µM, hits give high values
# Chain of Nuclear receptor coactivator 2 (Homo sapiens) (Q15596 whole entry, looked up, the tested form may be a part): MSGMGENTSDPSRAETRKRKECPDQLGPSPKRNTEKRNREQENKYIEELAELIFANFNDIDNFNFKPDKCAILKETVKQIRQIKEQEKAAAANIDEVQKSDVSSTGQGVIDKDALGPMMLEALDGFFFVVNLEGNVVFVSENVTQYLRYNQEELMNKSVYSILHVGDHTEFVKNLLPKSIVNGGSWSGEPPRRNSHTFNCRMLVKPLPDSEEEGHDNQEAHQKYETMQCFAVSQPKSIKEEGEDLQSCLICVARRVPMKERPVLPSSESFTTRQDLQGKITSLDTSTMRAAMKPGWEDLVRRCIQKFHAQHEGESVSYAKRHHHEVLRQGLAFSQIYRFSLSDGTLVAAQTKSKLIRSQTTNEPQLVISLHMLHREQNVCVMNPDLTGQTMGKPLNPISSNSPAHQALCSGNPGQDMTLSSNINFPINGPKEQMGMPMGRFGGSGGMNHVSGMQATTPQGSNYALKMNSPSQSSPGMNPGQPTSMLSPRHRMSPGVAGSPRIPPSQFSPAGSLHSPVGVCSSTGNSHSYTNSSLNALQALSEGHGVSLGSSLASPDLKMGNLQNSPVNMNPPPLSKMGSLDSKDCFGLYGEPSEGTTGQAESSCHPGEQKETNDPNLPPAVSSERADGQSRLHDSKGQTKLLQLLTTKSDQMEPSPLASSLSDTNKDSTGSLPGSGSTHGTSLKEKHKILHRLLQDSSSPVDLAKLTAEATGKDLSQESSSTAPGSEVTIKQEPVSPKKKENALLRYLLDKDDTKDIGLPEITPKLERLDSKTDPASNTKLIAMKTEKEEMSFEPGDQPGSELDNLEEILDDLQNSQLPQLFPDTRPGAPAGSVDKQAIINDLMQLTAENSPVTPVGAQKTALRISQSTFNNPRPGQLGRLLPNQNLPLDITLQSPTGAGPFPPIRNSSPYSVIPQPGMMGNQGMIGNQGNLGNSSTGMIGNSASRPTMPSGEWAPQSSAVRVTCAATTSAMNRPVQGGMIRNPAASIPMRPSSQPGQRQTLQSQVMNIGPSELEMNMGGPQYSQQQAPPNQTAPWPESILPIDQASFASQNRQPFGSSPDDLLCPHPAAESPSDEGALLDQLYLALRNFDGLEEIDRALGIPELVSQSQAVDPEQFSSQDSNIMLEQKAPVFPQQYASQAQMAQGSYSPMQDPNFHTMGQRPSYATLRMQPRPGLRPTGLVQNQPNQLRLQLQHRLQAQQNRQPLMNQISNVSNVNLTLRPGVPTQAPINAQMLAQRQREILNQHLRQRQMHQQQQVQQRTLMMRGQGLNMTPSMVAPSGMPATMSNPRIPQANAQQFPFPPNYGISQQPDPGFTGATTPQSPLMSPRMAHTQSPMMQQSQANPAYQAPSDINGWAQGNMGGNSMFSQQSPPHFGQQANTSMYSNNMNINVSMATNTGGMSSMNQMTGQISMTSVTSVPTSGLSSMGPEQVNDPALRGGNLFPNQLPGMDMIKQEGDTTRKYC
# [6] = molecular target: (Lyso)-N-acylphosphatidylethanolamine lipase (Mus musculus) (UniProt Q8VD66); assay: mouse ABHD4 hydrolase blockers, triplicate – biochemical, fluorescence polarization, confirmation (AID 720658;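 active = mean inhibition across replicates above the hit cutoff set in the primary screen, cut at about 30% in these data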;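 note: 0% = wild-type ABHD4 with DMSO and 100% = catalytically dead S159A mutant with DMSO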); conditions: purified mABHD4, FP-Rh probe fluorescence polarization; at 8.92 µM; hits give high values
# Chain of (Lyso)-N-acylphosphatidylethanolamine lipase (Mus musculus) (Q8VD66 whole entry, looked up): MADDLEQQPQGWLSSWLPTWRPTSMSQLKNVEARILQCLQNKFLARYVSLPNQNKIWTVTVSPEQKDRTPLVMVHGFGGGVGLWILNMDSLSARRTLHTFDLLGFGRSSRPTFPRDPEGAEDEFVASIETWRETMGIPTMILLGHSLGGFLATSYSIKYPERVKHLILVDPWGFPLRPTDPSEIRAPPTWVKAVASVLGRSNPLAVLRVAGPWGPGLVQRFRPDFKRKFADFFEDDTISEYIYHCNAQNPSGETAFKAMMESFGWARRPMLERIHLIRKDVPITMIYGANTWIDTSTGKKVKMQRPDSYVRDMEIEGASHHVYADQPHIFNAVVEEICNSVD
# [7] = reduced OD of T4-infected AddAB+ E. coli – absorbance, E. coli V3065, T4 phage, triplicate, AddAB inhibitor project, confirmation (AID 488942;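 active = mean inhibition above a set limit taken from the earlier primary screen, cut at about 13% in these data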;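 note: higher means less bacterial growth since AddAB block lets phage replicate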); conditions: E. coli V3065 expressing H. pylori AddAB, at 11.9 µM, hits give high values, T4 phage with gene 2 nonsense mutations
# [8] = reduced OD of phage-infected RecBCD+ V66 E. coli – absorbance, mutant T4 phage, counter-screen for AddAB inhibitor project (AID 488955;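 active = mean inhibition above the mean of solvent-only control wells plus 3 SD, cut at about 4% in these data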;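 note: optical density read after an 18 h incubation at 37 °C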); conditions: OD growth, at 11.9 µM, hits give high values
# [9] = bacterial growth inhibitors – absorbance, counter-screen for AddAB inhibitor project, confirmation (AID 488956; in the data active = inhibition above about 25%); conditions: bacterial viability, absorbance (AddAB counterscreen); at 11.9 µM; hits give high values
# [10] = BSA probe fluorescence interference – biochemical, TAMRA-labeled BSA, counter-screen for TCR-CD3 interaction inhibitor project (AID 652035; in the data active = inhibition above about 23%;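 note: 0% = buffer low control and 100% = reference high control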); conditions: TAMRA-labeled BSA probe fluorescence counterscreen; at 9.4 µM; hits give high values
# [11] = test system: T-cell receptor (TCR)-CD3 interaction, human; assay: blockers of TCR binding to CD3 – biochemical, fluorescence, TAMRA-labeled TCR probe, confirmation (AID 652036; in the data active = inhibition above about 19%); conditions: TAMRA-labeled TCR probe fluorescence binding assay; at 9.4 µM; hits give high values
# [12] = molecular target: Receptor-interacting serine/threonine-protein kinase 2 (Homo sapiens) (UniProt O43353); assay: inhibitors of RIPK2 association with NOD2 – fluorescence, CHO cells, BLA complementation, triplicate, confirmation (AID 624370;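 active = mean inhibition across replicates above a set limit taken from the earlier primary screen, cut at about 21% in these data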;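 note: 0% = DMSO-only wells and the high end = clavulanate BLA-blocked wells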); conditions: CCF4 FRET, at 4.98 µM, hits give high values
# Chain of Receptor-interacting serine/threonine-protein kinase 2 (Homo sapiens) (O43353 whole entry, looked up): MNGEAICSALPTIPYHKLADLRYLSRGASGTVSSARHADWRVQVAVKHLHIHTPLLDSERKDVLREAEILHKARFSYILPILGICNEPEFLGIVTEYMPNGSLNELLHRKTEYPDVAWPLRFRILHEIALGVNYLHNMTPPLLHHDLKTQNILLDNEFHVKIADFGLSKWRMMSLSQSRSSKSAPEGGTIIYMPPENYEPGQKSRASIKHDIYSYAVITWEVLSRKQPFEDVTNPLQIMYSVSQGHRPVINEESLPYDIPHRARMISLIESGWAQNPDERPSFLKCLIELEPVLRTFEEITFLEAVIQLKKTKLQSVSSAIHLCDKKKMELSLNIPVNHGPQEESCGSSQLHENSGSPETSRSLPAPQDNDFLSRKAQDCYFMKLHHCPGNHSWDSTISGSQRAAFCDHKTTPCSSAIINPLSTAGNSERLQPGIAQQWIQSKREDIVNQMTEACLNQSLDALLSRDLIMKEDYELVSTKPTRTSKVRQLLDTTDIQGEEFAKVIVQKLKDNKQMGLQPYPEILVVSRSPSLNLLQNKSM
# [13] = BLA reporter readout interference – cell-based, CHO-K1 CMV-bla, CCF4 FRET, fluorescence, artefact control for NOD2-RIPK2 interaction inhibitor project, confirmation (AID 624371;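 active = mean inhibition above the low-control mean inhibition plus three low-control SD, cut at about 11% in these data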;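 note: 0% = DMSO only wells and 100% = clavulanate high control wells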); conditions: CCF4 FRET ratio, counterscreen, at 4.98 µM, hits give high values
structure (smiles),measurement,setting,value
CCCCNC(=O)Nc1c(C)cc(SC#N)cc1C,inhibition,[1],35.6% (active)
CCc1nnc(SCc2cccc(F)c2)nc1CC,inhibition,[1],-0.68%
COc1cc(C(=O)NCc2ccc3c(c2)cc(C)n3C)cc(OC)c1OC,inhibition,[1],1.97%
Cc1nc2ccc(NC(=O)C(F)(F)F)cc2o1,inhibition,[1],4.72%
CC(C)n1cnc2c(NCc3ccccc3)cc(OCC3CCN(C)CC3)cc21,inhibition,[1],-10.7%
CCC(C)Cn1c(O)cc2nn(-c3nc4ccccc4s3)c(=O)c-2c1C (stereo not given),inhibition,[2],20.9%
same,inhibition,[3],59.6% (active)
same,inhibition,[4],86.8% (active)
same,inhibition,[5],94.8% (active)
same,inhibition,[6],54.4% (active)
Cc1nn(-c2ccccc2)c(C)c1NC(=O)COc1ccc(Cl)cc1Cl,inhibition,[1],5.05%
same,inhibition,[4],-8.62%
same,inhibition,[5],16.2%
CC(C)(C)NC(=O)COC(=O)c1cc(Cl)ccc1[N+](=O)[O-],inhibition,[7],-4.38%
same,inhibition,[8],0.98%
same,inhibition,[9],-3.45%
O=c1[nH]n(-c2ccc([N+](=O)[O-])cc2)c(=O)c2ccccc12,inhibition,[1],25.3% (active)
same,inhibition,[10],59.3% (active)
same,inhibition,[11],46% (active)
same,inhibition,[6],43.2% (active)
Cc1nn(C)cc1N1C(=O)c2cccc3c(N)ccc(c23)C1=O,inhibition,[1],36.2% (active)
same,inhibition,[12],24% (active)
same,inhibition,[13],26.6% (active)
same,inhibition,[10],52.9% (active)
same,inhibition,[11],33.9% (active)
same,inhibition,[6],40.4% (active)
c1ccc2c(C[n+]3csc4ccccc43)cccc2c1,inhibition,[1],61.3% (active)
O=C(/C=C/c1cccs1)c1cc(Cl)ccc1OC(=O)N1CCOCC1,inhibition,[2],47.8% (active)
same,inhibition,[4],20.3%
same,inhibition,[5],-4.35%
